Measurements reported in the supplement of paper PMC10849652.
Targets with a hit are over-represented here; the source holds about 7,900 in all. About 0.6% of all pairs of compound and target were hits.

What was measured:
Assay in all cases: log2 fold change, soluble protein after heating vs DMSO (PISA); higher = thermal stabilisation; K562 cells, 10 uM, 30 min; active = over 0.2 and 3.5 SD of the protein, either way, in both replicates (recomputed)
[1] = compound: COC1=CC=C(C=C1)CN2C=CC3=C2C=C(C=C3)C(=O)NO
Outline: (§1)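 K562 cells at 2×10^6 cells/mL were treated for 30 min with 10 μM compound, and aliquots were heated for 3 min over 48°C-58°C before pooling. Extraction used PBS with 0.5% NP-40 at 4°C, and soluble protein was the supernatant after 21,000xg for 90 min, measured by TMTpro 16plex LC-MS/MS with channel sums equalised. Thermal stability values, relative to control samples and from duplicates, are log2 fold changes.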

filanesib = compound: CON(C)C(=O)N1N=C(c2cc(F)ccc2F)S[C@@]1(CCCN)c1ccccc1 [filanesib]
Outline: as §1

zotarolimus = compound: CO[C@H]1C[C@@H]2CC[C@@H](C)[C@@](O)(O2)C(=O)C(=O)N2CCCC[C@H]2C(=O)O[C@H]([C@H](C)C[C@@H]2CC[C@H](n3cnnn3)[C@H](OC)C2)CC(=O)[C@H](C)/C=C(\C)[C@@H](O)[C@@H](OC)C(=O)[C@H](C)C[C@H](C)/C=C/C=C/C=C/1C [zotarolimus]
Outline: as §1

idasanutlin = compound: COc1cc(C(=O)O)ccc1NC(=O)[C@@H]1N[C@@H](CC(C)(C)C)[C@](C#N)(c2ccc(Cl)cc2F)[C@H]1c1cccc(Cl)c1F [idasanutlin]
Outline: as §1

alisertib = compound: COc1cc(Nc2ncc3c(n2)-c2ccc(Cl)cc2C(c2c(F)cccc2OC)=NC3)ccc1C(=O)O [alisertib]
Outline: as §1

[2] = compound: COc1cc2nc(-c3cc(F)ccc3O)nc(N[C@@H]3CNC[C@H]3C(C)(C)O)c2cc1OC
Outline: as §1

gefitinib = compound: COc1cc2ncnc(Nc3ccc(F)c(Cl)c3)c2cc1OCCCN1CCOCC1 [gefitinib]
Outline: as §1

[3] = compound: COc1cccc2cc(-c3nc([C@H]4CC[C@H](C(=O)O)CC4)n4ncnc(N)c34)[nH]c12
Outline: as §1

lapatinib = compound: CS(=O)(=O)CCNCc1ccc(-c2ccc3ncnc(Nc4ccc(OCc5cccc(F)c5)c(Cl)c4)c3c2)o1 [lapatinib]
Outline: as §1

pictilisib = compound: CS(=O)(=O)N1CCN(Cc2cc3nc(-c4cccc5[nH]ncc45)nc(N4CCOCC4)c3s2)CC1 [pictilisib]
Outline: as §1

[4] = compound: CS(=O)(=O)c1ccc(-c2cnc(N)c(C(=O)Nc3ccccc3)n2)cc1
Outline: as §1

crizotinib = compound: C[C@@H](Oc1cc(-c2cnn(C3CCNCC3)c2)cnc1N)c1c(Cl)ccc(F)c1Cl [crizotinib]
Outline: as §1

[5] = compound: C[C@@H]1COCCN1C2=NC(=NC(=C2)C3(CC3)S(=O)(=O)C)C4=C5C=CNC5=CC=C4
Outline: as §1

[6] = compound: C[C@H](C1=CC=C(C=C1)C(=O)NC2=C3C=CNC3=NC=C2)N
Outline: as §1

duvelisib = compound: C[C@H](Nc1ncnc2nc[nH]c12)c1cc2cccc(Cl)c2c(=O)n1-c1ccccc1 [duvelisib]
Outline: as §1

gandotinib = compound: Cc1cc(Nc2cc(CN3CCOCC3)c3nc(C)c(Cc4ccc(Cl)cc4F)n3n2)n[nH]1 [gandotinib]
Outline: as §1

tozasertib = compound: Cc1cc(Nc2cc(N3CCN(C)CC3)nc(Sc3ccc(NC(=O)C4CC4)cc3)n2)n[nH]1 [tozasertib]
Outline: as §1

[7] = compound: Cc1cc(SCc2sc(-c3ccc(C(F)(F)F)cc3)nc2C)ccc1OCC(=O)O
Outline: as §1

doramapimod = compound: Cc1ccc(-n2nc(C(C)(C)C)cc2NC(=O)Nc2ccc(OCCN3CCOCC3)c3ccccc23)cc1 [doramapimod]
Outline: as §1

ispinesib = compound: Cc1ccc(C(=O)N(CCCN)[C@@H](c2nc3cc(Cl)ccc3c(=O)n2Cc2ccccc2)C(C)C)cc1 [ispinesib]
Outline: as §1

Measured: log2 fold change

RDH11 (UniProt Q8TC12)
Chain of UniProt Q8TC12 (Q8TC12 whole entry, looked up): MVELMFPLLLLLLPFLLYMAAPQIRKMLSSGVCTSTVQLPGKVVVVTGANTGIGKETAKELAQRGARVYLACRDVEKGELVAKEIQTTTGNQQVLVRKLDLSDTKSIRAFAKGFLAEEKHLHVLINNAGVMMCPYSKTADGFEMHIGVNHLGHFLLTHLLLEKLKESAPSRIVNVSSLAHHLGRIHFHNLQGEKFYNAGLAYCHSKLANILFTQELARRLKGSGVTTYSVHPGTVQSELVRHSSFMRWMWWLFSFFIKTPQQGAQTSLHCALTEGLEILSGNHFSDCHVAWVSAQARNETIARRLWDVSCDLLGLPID
active: [7] 0.425
inactive: [1] 0.087 | filanesib -0.046 | zotarolimus 0.093 | idasanutlin 0.032 | alisertib -0.01 | [2] -0.333 | gefitinib 0.071 | [3] 0 | lapatinib 0.03 | pictilisib 0.241 | [4] 0.164 | crizotinib -0.303 | [5] 0.082 | [6] 0.116 | duvelisib 0.11 | gandotinib 0.115 | tozasertib -0.029 | doramapimod 0.098 | ispinesib -0.365

RPS6KA1 isoform 2 (UniProt Q15418)
Chain of UniProt Q15418 (Q15418 whole entry, looked up): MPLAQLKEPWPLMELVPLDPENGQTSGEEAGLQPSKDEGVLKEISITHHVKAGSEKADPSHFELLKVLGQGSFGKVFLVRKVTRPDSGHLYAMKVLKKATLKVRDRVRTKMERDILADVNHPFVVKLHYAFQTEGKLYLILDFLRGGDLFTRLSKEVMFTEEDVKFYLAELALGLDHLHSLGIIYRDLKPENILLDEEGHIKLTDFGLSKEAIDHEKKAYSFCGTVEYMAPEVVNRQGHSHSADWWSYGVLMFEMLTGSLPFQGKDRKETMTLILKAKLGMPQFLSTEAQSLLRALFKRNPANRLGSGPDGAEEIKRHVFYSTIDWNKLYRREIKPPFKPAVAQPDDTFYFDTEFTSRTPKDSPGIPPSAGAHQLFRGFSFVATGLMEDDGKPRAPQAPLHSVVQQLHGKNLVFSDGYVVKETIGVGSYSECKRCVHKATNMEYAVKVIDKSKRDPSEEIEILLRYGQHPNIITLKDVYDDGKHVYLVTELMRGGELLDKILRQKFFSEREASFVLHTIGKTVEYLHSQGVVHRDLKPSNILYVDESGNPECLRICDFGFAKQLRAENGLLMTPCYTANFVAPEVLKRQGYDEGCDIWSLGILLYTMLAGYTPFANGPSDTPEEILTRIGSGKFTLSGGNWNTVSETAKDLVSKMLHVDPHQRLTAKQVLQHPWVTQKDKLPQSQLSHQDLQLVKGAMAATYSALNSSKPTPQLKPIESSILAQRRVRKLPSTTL
inactive: [1] 0.087 | filanesib -0.022 | zotarolimus 0.025 | idasanutlin -0.016 | alisertib -0.01 | [2] -0.202 | gefitinib -0.062 | [3] 0 | lapatinib 0.013 | pictilisib -0.053 | [4] 0 | crizotinib -0.259 | [5] 0.138 | [6] -0.066 | duvelisib 0.03 | gandotinib -0.199 | tozasertib 0.002 | [7] 0.066 | doramapimod -0.026 | ispinesib 0.021

RNPS1 (UniProt Q15287)
Chain of UniProt Q15287 (Q15287 whole entry, looked up): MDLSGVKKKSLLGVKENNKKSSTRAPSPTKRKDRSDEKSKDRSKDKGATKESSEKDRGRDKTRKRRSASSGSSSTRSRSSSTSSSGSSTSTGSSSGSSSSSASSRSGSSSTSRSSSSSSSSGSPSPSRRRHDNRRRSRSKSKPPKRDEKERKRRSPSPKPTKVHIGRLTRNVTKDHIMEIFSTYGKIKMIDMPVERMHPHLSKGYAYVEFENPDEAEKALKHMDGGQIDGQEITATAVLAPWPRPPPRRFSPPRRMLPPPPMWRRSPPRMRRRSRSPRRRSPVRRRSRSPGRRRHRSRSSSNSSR
inactive: [1] 0.062 | filanesib 0.13 | zotarolimus -0.014 | idasanutlin 0.274 | alisertib 0.024 | [2] -0.073 | gefitinib 0.04 | [3] -0.005 | lapatinib 0.075 | pictilisib -0.001 | [4] 0.018 | crizotinib -0.109 | [5] 0.114 | [6] -0.019 | duvelisib -0.091 | gandotinib 0.089 | tozasertib 0.108 | [7] -0.028 | doramapimod -0.104 | ispinesib 0.042

SAAL1 (UniProt Q96ER3)
Chain of UniProt Q96ER3 (Q96ER3 whole entry, looked up): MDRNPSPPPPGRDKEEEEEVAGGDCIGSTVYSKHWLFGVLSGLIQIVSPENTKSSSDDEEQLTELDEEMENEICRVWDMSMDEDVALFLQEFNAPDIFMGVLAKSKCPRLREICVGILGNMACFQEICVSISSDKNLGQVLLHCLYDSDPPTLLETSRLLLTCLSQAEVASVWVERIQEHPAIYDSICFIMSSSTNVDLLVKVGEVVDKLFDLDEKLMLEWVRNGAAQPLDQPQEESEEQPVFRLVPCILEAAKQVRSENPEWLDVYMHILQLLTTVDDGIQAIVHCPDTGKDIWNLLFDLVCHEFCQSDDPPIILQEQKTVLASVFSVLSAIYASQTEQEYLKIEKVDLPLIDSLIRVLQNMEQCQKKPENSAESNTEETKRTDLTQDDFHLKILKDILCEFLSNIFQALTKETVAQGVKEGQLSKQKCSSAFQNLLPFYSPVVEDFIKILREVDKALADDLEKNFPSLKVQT
inactive: [1] -0.179 | filanesib -0.032 | zotarolimus 0.016 | idasanutlin -0.11 | alisertib -0.067 | [2] 0.214 | gefitinib -0.055 | [3] 0.018 | lapatinib -0.002 | pictilisib -0.018 | [4] 0.013 | crizotinib -0.129 | [5] 0.047 | [6] 0.008 | duvelisib 0.036 | gandotinib 0.022 | tozasertib -0.044 | [7] 0.019 | doramapimod -0.006 | ispinesib -0.049

SCD (UniProt O00767)
inactive: filanesib -0.074 | zotarolimus -0.024 | idasanutlin -0.001 | alisertib 0.014 | [2] -0.054 | gefitinib 0.019 | [3] 0.048 | lapatinib -0.017 | pictilisib -0.053 | [4] 0.024 | crizotinib -0.2 | [5] -0.06 | [6] -0.068 | duvelisib 0.007 | gandotinib -0.061 | tozasertib -0.07 | [7] -0.119 | doramapimod -0.028 | ispinesib -0.319
active: [1] -0.458

RARS2 (UniProt Q5T160)
Chain of UniProt Q5T160 (Q5T160 whole entry, looked up): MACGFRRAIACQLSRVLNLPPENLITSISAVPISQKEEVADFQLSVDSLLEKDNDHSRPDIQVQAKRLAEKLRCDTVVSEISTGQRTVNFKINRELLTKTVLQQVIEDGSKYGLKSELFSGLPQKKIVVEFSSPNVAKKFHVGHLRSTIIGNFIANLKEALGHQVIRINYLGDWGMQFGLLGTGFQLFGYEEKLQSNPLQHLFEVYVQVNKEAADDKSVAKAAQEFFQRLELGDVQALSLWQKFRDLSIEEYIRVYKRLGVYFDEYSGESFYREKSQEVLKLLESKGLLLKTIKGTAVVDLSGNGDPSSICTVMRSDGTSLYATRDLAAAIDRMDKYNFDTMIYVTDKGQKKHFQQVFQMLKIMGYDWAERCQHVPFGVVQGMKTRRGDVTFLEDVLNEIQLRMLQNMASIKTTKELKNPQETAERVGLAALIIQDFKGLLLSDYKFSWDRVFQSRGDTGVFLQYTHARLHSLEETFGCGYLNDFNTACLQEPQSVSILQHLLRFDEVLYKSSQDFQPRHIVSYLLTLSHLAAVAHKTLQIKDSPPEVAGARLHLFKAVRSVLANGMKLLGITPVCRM
inactive: [1] 0.009 | zotarolimus 0.007 | idasanutlin -0.071 | alisertib -0.016 | [2] -0.028 | gefitinib -0.013 | [3] 0.051 | lapatinib 0.051 | pictilisib -0.031 | [4] -0.026 | crizotinib -0.016 | [5] 0.091 | [6] -0.021 | duvelisib 0.018 | gandotinib -0.075 | tozasertib 0.01 | [7] 0.019 | doramapimod -0.017 | ispinesib -0.033
active: filanesib -0.245

RB1CC1 (UniProt Q8TDY2)
Chain of UniProt Q8TDY2 (Q8TDY2 whole entry, looked up): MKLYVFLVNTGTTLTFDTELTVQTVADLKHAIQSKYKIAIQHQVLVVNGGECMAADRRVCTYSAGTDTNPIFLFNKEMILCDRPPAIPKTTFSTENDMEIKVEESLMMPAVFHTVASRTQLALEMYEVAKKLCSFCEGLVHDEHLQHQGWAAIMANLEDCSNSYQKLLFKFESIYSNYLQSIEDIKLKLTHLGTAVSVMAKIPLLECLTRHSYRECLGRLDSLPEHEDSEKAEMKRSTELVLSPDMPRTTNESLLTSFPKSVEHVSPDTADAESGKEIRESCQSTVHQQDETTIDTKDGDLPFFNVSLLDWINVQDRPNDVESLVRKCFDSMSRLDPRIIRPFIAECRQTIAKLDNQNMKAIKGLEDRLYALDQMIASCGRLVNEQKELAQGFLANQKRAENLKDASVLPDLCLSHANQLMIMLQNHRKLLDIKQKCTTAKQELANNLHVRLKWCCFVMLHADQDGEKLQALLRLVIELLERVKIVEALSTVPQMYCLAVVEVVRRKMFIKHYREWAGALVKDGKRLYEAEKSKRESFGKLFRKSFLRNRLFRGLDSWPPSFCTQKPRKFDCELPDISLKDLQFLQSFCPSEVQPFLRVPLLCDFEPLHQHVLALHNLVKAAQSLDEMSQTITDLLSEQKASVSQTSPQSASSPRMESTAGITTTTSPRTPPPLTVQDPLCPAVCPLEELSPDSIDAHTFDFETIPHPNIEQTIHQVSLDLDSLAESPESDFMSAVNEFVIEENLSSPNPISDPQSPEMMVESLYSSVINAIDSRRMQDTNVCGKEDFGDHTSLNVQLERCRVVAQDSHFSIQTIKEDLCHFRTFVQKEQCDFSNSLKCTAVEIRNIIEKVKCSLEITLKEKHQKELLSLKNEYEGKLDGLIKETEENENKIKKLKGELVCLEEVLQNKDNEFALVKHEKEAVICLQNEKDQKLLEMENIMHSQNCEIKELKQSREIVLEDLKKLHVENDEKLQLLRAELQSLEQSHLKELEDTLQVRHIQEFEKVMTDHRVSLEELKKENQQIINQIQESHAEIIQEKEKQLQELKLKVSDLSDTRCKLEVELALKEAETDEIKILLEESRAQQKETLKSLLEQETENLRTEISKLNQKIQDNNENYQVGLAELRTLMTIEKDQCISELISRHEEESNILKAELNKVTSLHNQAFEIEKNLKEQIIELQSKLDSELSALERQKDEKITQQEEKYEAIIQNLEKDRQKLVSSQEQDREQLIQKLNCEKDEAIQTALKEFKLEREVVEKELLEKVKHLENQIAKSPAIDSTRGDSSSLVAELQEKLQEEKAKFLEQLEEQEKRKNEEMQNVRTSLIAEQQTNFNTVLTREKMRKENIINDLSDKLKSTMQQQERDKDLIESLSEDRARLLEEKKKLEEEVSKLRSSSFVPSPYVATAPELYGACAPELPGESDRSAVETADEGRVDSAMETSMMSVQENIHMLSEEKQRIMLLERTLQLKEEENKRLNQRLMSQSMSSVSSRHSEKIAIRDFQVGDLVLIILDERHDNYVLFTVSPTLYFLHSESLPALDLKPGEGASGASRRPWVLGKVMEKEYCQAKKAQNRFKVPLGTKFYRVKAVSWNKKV
active: [1] 0.435
inactive: filanesib -0.079 | zotarolimus 0.014 | idasanutlin -0.002 | alisertib -0.112 | [2] 0.182 | gefitinib -0.042 | [3] -0.049 | lapatinib 0.181 | pictilisib 0.083 | [4] 0.062 | crizotinib 0.041 | [5] -0.006 | [6] 0.033 | duvelisib -0.006 | gandotinib 0.132 | tozasertib -0.013 | [7] 0.011 | doramapimod 0.037 | ispinesib -0.02

RAB9A (UniProt P51151)
Chain of UniProt P51151 (P51151 whole entry, looked up): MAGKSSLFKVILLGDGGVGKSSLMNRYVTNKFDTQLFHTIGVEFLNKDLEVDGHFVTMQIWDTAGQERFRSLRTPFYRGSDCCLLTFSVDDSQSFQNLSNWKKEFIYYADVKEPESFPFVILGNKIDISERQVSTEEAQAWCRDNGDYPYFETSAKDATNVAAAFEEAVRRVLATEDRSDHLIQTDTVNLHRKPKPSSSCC
inactive: [1] 0.022 | filanesib -0.074 | zotarolimus 0.024 | idasanutlin -0.026 | alisertib -0.021 | [2] 0.008 | gefitinib 0.015 | [3] 0.067 | lapatinib -0.026 | pictilisib -0.011 | [4] 0.007 | crizotinib -0.119 | [5] -0.006 | [6] -0.044 | duvelisib 0.04 | gandotinib 0 | tozasertib 0.018 | [7] 0.016 | doramapimod 0.018 | ispinesib -0.168

RNF220 (UniProt Q5VTB9)
Chain of UniProt Q5VTB9 (Q5VTB9 whole entry, looked up): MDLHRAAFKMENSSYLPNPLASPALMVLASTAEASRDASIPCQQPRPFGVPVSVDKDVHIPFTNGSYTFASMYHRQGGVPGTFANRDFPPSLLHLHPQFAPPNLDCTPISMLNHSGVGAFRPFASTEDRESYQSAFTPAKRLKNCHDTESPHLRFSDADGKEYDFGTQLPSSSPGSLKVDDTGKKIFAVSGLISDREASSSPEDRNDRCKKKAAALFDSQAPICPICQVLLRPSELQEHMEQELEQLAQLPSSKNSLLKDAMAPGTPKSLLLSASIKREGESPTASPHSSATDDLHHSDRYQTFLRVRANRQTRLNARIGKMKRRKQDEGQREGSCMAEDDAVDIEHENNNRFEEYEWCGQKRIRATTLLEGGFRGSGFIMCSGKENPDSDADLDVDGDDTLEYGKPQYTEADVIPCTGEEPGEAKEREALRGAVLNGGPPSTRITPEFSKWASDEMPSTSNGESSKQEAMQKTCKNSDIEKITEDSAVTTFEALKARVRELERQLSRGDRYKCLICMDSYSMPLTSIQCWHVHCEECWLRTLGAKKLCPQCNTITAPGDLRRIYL
inactive: [1] -0.004 | filanesib 0.108 | zotarolimus 0.062 | idasanutlin -0.006 | alisertib -0.062 | [2] 0.047 | gefitinib -0.032 | [3] 0.002 | lapatinib -0.006 | pictilisib 0.068 | [4] -0.001 | crizotinib 0.096 | [5] -0.003 | [6] -0.042 | duvelisib 0.055 | gandotinib -0.012 | tozasertib 0.043 | [7] -0.011 | doramapimod -0.057 | ispinesib 0.073

SDHC (UniProt Q99643)
Chain of UniProt Q99643 (Q99643 whole entry, looked up): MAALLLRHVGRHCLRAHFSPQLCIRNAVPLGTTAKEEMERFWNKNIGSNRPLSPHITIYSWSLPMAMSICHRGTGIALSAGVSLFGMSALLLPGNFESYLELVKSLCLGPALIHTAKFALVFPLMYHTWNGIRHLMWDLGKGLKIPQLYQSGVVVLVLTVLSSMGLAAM
active: [5] 0.457
inactive: [1] 0.088 | filanesib 0.088 | zotarolimus 0.094 | idasanutlin -0.238 | alisertib 0.023 | [2] -0.107 | gefitinib 0.042 | [3] 0.04 | lapatinib -0.081 | pictilisib -0.006 | [4] -0.304 | crizotinib 0.08 | [6] -0.045 | duvelisib 0.155 | gandotinib -0.023 | tozasertib 0.042 | [7] -0.111 | doramapimod -0.086 | ispinesib 0.047

RPS4X (UniProt P62701)
inactive: [1] -0.059 | filanesib 0.314 | zotarolimus -0.001 | idasanutlin 0.148 | alisertib -0.099 | [2] -0.038 | gefitinib -0.048 | [3] -0.222 | lapatinib 0.102 | pictilisib -0.155 | [4] -0.027 | crizotinib 0.021 | [5] -0.378 | [6] 0.333 | duvelisib -0.211 | gandotinib 0.264 | tozasertib 0.039 | [7] -0.023 | doramapimod 0.18 | ispinesib -0.141

RANBP2 (UniProt P49792)
inactive: filanesib -0.048 | zotarolimus 0.029 | idasanutlin -0.005 | alisertib 0.079 | [2] 0.044 | gefitinib 0.05 | [3] -0.097 | lapatinib -0.07 | pictilisib -0.002 | [4] -0.016 | crizotinib 0.009 | [5] -0.011 | [6] 0.103 | duvelisib 0.065 | gandotinib -0.066 | tozasertib 0.013 | [7] -0.003 | doramapimod 0.043 | ispinesib -0.031
active: [1] 0.334

SEC24A (UniProt O95486)
inactive: [1] 0.029 | filanesib -0.083 | zotarolimus 0.033 | idasanutlin -0.087 | alisertib -0.002 | [2] -0.004 | gefitinib -0.028 | [3] -0.016 | lapatinib -0.021 | pictilisib -0.077 | [4] 0.002 | crizotinib -0.001 | [5] 0.075 | [6] 0.001 | duvelisib 0.038 | gandotinib -0.148 | tozasertib 0.018 | [7] 0.084 | doramapimod -0.029 | ispinesib 0.017
